TLR4-MyD88 BLA – inhibitors of human TLR4-MyD88 binding. 200,000 compounds, 0.18% hits. AID 861. HeLa CL3-4 TLR4/MyD88 BLA complementation, FRET ratio. inhibition, % at 8.4 µM; in the data active means inhibition above about 25%
Target sequence (O00206 whole entry, looked up): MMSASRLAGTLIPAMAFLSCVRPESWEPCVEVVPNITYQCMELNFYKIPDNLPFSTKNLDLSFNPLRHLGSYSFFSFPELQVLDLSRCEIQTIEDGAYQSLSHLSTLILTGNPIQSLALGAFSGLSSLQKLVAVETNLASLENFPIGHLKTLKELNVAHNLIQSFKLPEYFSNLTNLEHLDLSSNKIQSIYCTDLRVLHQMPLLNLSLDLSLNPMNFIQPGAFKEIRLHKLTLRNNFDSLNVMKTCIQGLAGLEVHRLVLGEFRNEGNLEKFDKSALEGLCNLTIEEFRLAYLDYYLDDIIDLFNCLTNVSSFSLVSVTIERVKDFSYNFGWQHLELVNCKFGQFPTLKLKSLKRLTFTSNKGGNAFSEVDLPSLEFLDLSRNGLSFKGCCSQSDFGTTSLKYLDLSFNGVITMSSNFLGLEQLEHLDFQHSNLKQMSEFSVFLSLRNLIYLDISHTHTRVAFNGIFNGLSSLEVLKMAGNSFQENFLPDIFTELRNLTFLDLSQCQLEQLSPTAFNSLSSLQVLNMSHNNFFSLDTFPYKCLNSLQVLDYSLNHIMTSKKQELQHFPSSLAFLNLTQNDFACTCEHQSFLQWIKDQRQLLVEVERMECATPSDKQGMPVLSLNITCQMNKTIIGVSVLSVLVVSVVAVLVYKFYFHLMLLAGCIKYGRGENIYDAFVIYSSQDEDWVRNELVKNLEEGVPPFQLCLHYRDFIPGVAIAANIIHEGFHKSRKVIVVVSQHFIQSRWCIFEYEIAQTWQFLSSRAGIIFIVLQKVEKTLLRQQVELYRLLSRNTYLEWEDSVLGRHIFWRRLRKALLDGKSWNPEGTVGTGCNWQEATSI
Target sequence (Q99836 whole entry, looked up): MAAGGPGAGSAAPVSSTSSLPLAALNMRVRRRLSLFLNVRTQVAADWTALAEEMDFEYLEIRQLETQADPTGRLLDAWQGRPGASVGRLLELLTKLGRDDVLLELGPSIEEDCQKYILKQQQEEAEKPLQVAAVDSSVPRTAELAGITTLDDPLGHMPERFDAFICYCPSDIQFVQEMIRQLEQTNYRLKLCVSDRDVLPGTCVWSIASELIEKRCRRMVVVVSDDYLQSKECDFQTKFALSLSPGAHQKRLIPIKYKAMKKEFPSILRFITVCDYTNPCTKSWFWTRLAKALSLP
Myeloid diff MLP – myeloid differentiation induction; 360,000 compounds, 1% hits; ER-HoxA9 myeloid progenitors, lysozyme-GFP differentiation, flow cytometry; calls only at 10 µM; AID 624256;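 active means normalized GFP-positive differentiation at or above the plate's own cutoff, the solvent-only control mean plus 3 SD; inconclusive means no clear call, values can overlap the other calls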;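 further: cells exposed to compound for four days before flow analysis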
TLR9-MyD88 inh – TLR9-MyD88 interaction inhibition. CHO BLA complementation TLR9-MyD88, CCF4 FRET ratio. inhibition, % at 4.98 µM. 340,000 compounds, 0.21% hits. AID 504734;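 active means inhibition above the mean over all tested compounds plus 3 SD, cut at about 21% in these data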
NOD2 RIPK2 PPI – NOD2-RIPK2 protein interaction inhibition. CHO BLA complementation NOD2-RIPK2, CCF4 ratio. inhibition, % at 4.98 µM. 360,000 compounds, 0.38% hits; in the data active means inhibition above about 21%
NOD2-RIPK2 conf – NOD2-RIPK2 interaction inhibition confirmed | 1,200 compounds, 70% hits | CHO cells, NOD2-RIPK2 BLA complementation, CCF4 FRET | inhibition, % at 4.98 µM | shares compounds with NOD2 RIPK2 PPI;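 active means mean inhibition across replicates above a set limit taken from the earlier primary screen, cut at about 21% in these data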
BLA counter – hits BLA reporter in NOD2-RIPK2 inhibitor counterscreen | AID 624371 | shares compounds with NOD2 RIPK2 PPI | CHO BLA reporter, CCF4 FRET ratio | inhibition, % at 4.98 µM | 1,200 compounds, 57% hits;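 active means mean inhibition above the low-control mean inhibition plus three low-control SD, cut at about 11% in these data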
Each line names hits and unclear results; the compound was inactive in the other large screens (follow-up assays come after a bar, where shown). Sampled rows, rich in hits. Any-hit rate of the full collection: about 1.5%.

CC(C)(C)c1ccc(C(=O)N2CCC2(C)C(=O)Nc2cccc(C#N)c2)cc1 (stereo not given)	none (no result: TLR4-MyD88 BLA, TLR9-MyD88 inh)
CC(C)(C)N1C(=O)c2ccccc2NC(=O)C1C(=O)NCc1ccco1 (stereo not given)	none (no result: TLR4-MyD88 BLA, TLR9-MyD88 inh)
Cc1ccc(C(=O)c2c(C)oc3c2C(=O)C(=O)c2ccccc2-3)cc1	Myeloid diff MLP inconclusive, NOD2 RIPK2 PPI 24 | NOD2-RIPK2 conf 24 | BLA counter inactive
CC(C)c1cn(CC[C@@H]2CC[C@@H](NC(=O)C3CCCCC3)[C@@H](CO)O2)nn1	none (no result: TLR4-MyD88 BLA, TLR9-MyD88 inh)
O=C(NCc1cccnc1)/C(=C/c1ccc(-c2ccc(Cl)cc2)o1)S(=O)(=O)c1ccccc1	NOD2 RIPK2 PPI 41 (no result: Myeloid diff MLP) | NOD2-RIPK2 conf 36 | BLA counter inactive
Nc1nc2ncccn2c1-c1ccc(C(F)(F)F)cc1	NOD2 RIPK2 PPI 25 (no result: TLR4-MyD88 BLA, TLR9-MyD88 inh) | NOD2-RIPK2 conf 28 | BLA counter 34
Cc1cc2[nH]c3c(c[n+](C)c4ccccc34)c2cc1C	Myeloid diff MLP inconclusive
COc1ccc(C(C)=O)cc1CSc1nc2ccccc2c(=O)n1-c1ccccc1C	NOD2 RIPK2 PPI 24 | NOD2-RIPK2 conf inactive | BLA counter inactive
Cc1cc2[nH]c3c4ccccc4nc(C)c3c2cc1C	NOD2 RIPK2 PPI 21 (no result: TLR4-MyD88 BLA, Myeloid diff MLP) | NOD2-RIPK2 conf 26 | BLA counter inactive
COc1ccc(NC(=O)C(c2ccc(OC)cc2)n2c(=O)c(-c3cc4ccccc4[nH]3)nc3ccccc32)cc1 (stereo not given)	NOD2 RIPK2 PPI 44 (no result: TLR4-MyD88 BLA, TLR9-MyD88 inh) | NOD2-RIPK2 conf 40 | BLA counter 66
Cc1ccc2nc(Cl)c(C3CC(c4ccco4)=NN3C(=O)CCCC(=O)O)cc2c1 (stereo not given)	none (no result: TLR4-MyD88 BLA)
O=C(CSc1nnc2scc(-c3ccccc3)n12)Nc1ccc2c(c1)OCCO2	none
CC(C)(C)OC(=O)NCCCCCNC(=O)c1[nH]cnc1C(=O)N[C@@H](Cc1ccccc1)C(=O)OC(C)(C)C	NOD2 RIPK2 PPI 31 (no result: TLR4-MyD88 BLA) | NOD2-RIPK2 conf inactive | BLA counter inactive
Cc1cc(C(F)(F)F)c2c(N)c(C(=O)NCc3ccc(Cl)cc3)sc2n1	NOD2 RIPK2 PPI 24 (no result: TLR4-MyD88 BLA, TLR9-MyD88 inh) | NOD2-RIPK2 conf 23 | BLA counter 21
CC(C)C(N)c1csc(Nc2ccc(S(C)(=O)=O)cc2)n1 (stereo not given)	none (no result: TLR4-MyD88 BLA, TLR9-MyD88 inh)
COc1ccc(NS(=O)(=O)c2ccc3ccccc3c2)c2ncccc12	NOD2 RIPK2 PPI 29 (no result: TLR4-MyD88 BLA) | NOD2-RIPK2 conf 30 | BLA counter 17
COc1ccc(Nc2ncccc2C(=O)NCc2ccccc2)cc1	none
CCOC(=O)C1CCN(S(=O)(=O)c2ccc3c4c(cccc24)C(=O)N3CC)CC1	NOD2 RIPK2 PPI 24 (no result: TLR4-MyD88 BLA) | NOD2-RIPK2 conf 24 | BLA counter 24
CC(C)Oc1ccc(CNC(=O)Cn2ccc3cc(S(=O)(=O)N4CCCC4)ccc32)cc1	NOD2 RIPK2 PPI 27 (no result: TLR4-MyD88 BLA) | NOD2-RIPK2 conf inactive | BLA counter inactive
COC(=O)Cc1c(O)ccn(CCc2ccc(OC)c(OC)c2)c1=O	none
Cc1ccc(S(=O)(=O)N2C[C@H]3C(=O)C[C@@H](c4ccc(Cl)cc4)N(S(=O)(=O)c4ccccc4C)[C@H]3C[C@H]2c2ccc(Cl)cc2)cc1	none (no result: TLR4-MyD88 BLA)
O=C(Nc1ccc(F)c(Cl)c1)c1cc(C2CCCCN2C(=O)c2ccc3c(c2)CCO3)on1 (stereo not given)	none (no result: TLR4-MyD88 BLA, TLR9-MyD88 inh)
COc1ccc2c(c1)C(C)=CC(C)(C)N2S(=O)(=O)c1ccc(NC(C)=O)cc1	NOD2 RIPK2 PPI 26 (no result: TLR4-MyD88 BLA, Myeloid diff MLP) | NOD2-RIPK2 conf inactive | BLA counter inactive
COc1ccc(NC2=CC(=O)CC(C)(C)C2)cc1OC	NOD2 RIPK2 PPI 23 | NOD2-RIPK2 conf inactive | BLA counter inactive
O=C(Nc1ccc2c(c1)OCCO2)C(c1ccc(C(F)(F)F)cc1)n1c(=O)c(-c2cc3ccccc3[nH]2)nc2ccccc21 (stereo not given)	NOD2 RIPK2 PPI 48 (no result: TLR4-MyD88 BLA, TLR9-MyD88 inh) | NOD2-RIPK2 conf 44 | BLA counter 66
CCSc1ccc(-c2cc(NC=O)c3ncc(-c4cccc(C(=O)NCCN(C)C)c4)n3c2)cc1	NOD2 RIPK2 PPI 23 (no result: TLR4-MyD88 BLA, Myeloid diff MLP, TLR9-MyD88 inh) | NOD2-RIPK2 conf 25 | BLA counter inactive
O=C(Nc1ccc2c(c1)OCCO2)C(c1ccncc1)n1c(=O)c(-c2cc3ccccc3[nH]2)nc2ccccc21 (stereo not given)	Myeloid diff MLP active, NOD2 RIPK2 PPI 34 (no result: TLR4-MyD88 BLA, TLR9-MyD88 inh) | NOD2-RIPK2 conf 37 | BLA counter 58
COc1ccccc1-c1nnc(Nc2nc3c(OC)cccc3s2)o1	Myeloid diff MLP inconclusive, NOD2 RIPK2 PPI 26 | NOD2-RIPK2 conf inactive | BLA counter inactive
O=C(NCCCCNC(=O)c1ccc(Cl)s1)c1ccc(Cl)s1	none
